Assay [1] in a line: NCI Yeast Anticancer Drug Screen. Data for the rad50 strain (AID 155).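 Further: 0% = growth of vehicle-only cultures of the same strain.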 Particulars: S. cerevisiae rad50 strain growth inhibition; at 50.0 µM; hits give high values. The method in brief: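 Vehicle-treated cultures provide the reference for the growth inhibition reported for compound-exposed, repair-deficient yeast.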
Assay [2] can be described thus: NCI Yeast Anticancer Drug Screen. Data for the mec2-1 strain (AID 157). To be noted: S. cerevisiae mec2-1 strain, at 50.0 µM, hits give high values. The method in brief:
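Strain: mec2-1 (DNA repair/cell cycle alteration). Compound exposure, then growth measured; inhibition expressed relative to vehicle.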

The nature of assay [3]: NCI Yeast Anticancer Drug Screen. Data for the sgs1 mgt1 strain (AID 161).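 Further: 0% = growth of cultures given vehicle only.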 Particulars: S. cerevisiae sgs1 mgt1 strain, at 50.0 µM, hits give high values. The method in brief: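 Mutant yeast exposed to compound; growth scored against vehicle-only wells.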
The nature of assay [4]: NCI Yeast Anticancer Drug Screen. Data for the cln2 rad14 strain (AID 165).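 Further: 0% = growth equal to vehicle treated cultures.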 Particulars: S. cerevisiae cln2 rad14 strain, at 50.0 µM, hits give high values. The method in brief:
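Compounds are applied to the cln2 rad14 yeast strain, and growth is then compared with that of vehicle-treated cultures to give inhibition.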

Assay [5] is described as follows: NCI Yeast Anticancer Drug Screen. Data for the bub3 strain (AID 167). Particulars: S. cerevisiae bub3 mutant strain, at 50.0 µM, hits give high values. In outline:
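Mutant yeast screening strain plus compound; vehicle-treated cultures serve as the 0% inhibition reference.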

A short description of assay [6]: NCI Yeast Anticancer Drug Screen. Data for the mlh1 rad18 strain (AID 175). To be noted: S. cerevisiae mlh1 rad18 strain growth inhibition; at 50.0 µM; hits give high values. In outline:
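Read-out is yeast growth inhibition, calculated against vehicle-only controls. The compound was applied to a strain engineered with DNA damage repair alterations.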

Results on 20 compounds are retold here after PubChem BioAssay (NCI).

The panel holds about 79,000 compounds, 15% with a hit somewhere; the sample as a whole holds those more often. Values without a mark were called inactive. Activity calls are given as the source filed them. No stated cut-off is given here; in the data, active means growth inhibition above about 70%; inactive means the rest.

Consider `Clc1cc[c]([Sb]2([c]3ccc(Cl)cc3)([c]3ccc(Cl)cc3)[O]C(C(Cl)(Cl)Cl)[O]2)cc1` (stereo not given), for which the growth inhibition in assay [1] was 98.3% (active); in assay [2] it was 98.5% (active); in assay [3], 98.2% (active); in assay [4], 98.2% (active); in assay [5], 97% (active); in assay [6] it was 97.8% (active).

As for `Cc1nc2ccccc2c(=O)n1-c1ccccc1F`, the growth inhibition in assay [1] was -10.6%; in assay [2], -30.2%; in assay [3], -19.8%; in assay [4] it was 4.8%; in assay [5], -20.9%; in assay [6], -29.8%.

Regarding `CN(c1ccccc1)c1nc(=[N+]2CCCC2)ss1`, the growth inhibition is 11.6% in assay [1]; -1.3% in assay [2]; -11.8% in assay [3]; 0.9% in assay [4]; 7.75% in assay [5]; 24.6% in assay [6].

Turning to `CN1C2CCC1[C@@H](COC(=O)c1ccccc1)[C@@H](O)C2` (stereo not given in full), the growth inhibition was -9.15% in assay [1]; -14.6% in assay [2]; -15.6% in assay [3]; -27.4% in assay [4]; -3.55% in assay [5]; -61% in assay [6].

As for `COc1ccc(N)cc1N`, the growth inhibition in assay [1] was 6.8%; in assay [2], 18.1%; in assay [3], 5.5%; in assay [4] it was -42.4%; in assay [5], 25.5%; in assay [6] it was 11.1%.

For the compound `CN(C)c1ccc(C(c2c(O)c3ccc(O)cc3oc2=O)c2c(O)c3ccc(O)cc3oc2=O)cc1`, the growth inhibition in assay [1] was 8.4%; in assay [2], 7.75%; in assay [3], 22.2%; in assay [4] it was 32.7%; in assay [5], 3.9%; in assay [6] it was 11.4%.

For `NNC(=O)NNC(=O)NN`, the growth inhibition in assay [1] is -5.95%; in assay [2], -3.1%; in assay [3] it was -12.3%; in assay [4], 1.65%; in assay [5] it was -8.25%; in assay [6], 9.9%.

In the case of `NCc1c[nH]c2ccccc12`, the growth inhibition in assay [1] was -25.1%; in assay [2] it was 4.8%; in assay [3], -22.7%; in assay [4], -12.8%; in assay [5], -16.5%; in assay [6], -9.7%.

In the case of `COC1OCC(N=[N+]=[N-])C(OC)C1O` (stereo not given), the growth inhibition in assay [1] was 18.8%; in assay [2] it was -12.4%; in assay [3] it was -3.1%; in assay [4], -19.2%; in assay [5], 5.65%; in assay [6], -1.8%.

As for `Clc1ccc(N2CCN(c3ccc(Cl)cc3)CC2)cc1`, the growth inhibition is -20.1% in assay [1]; 1.45% in assay [2]; -6.75% in assay [3]; 1.25% in assay [4]; -6.9% in assay [5]; 6.05% in assay [6].

`N#CN=C(N)NC#N`: the growth inhibition was 24.1% in assay [1]; 12.9% in assay [2]; 7.3% in assay [3]; 0.55% in assay [4]; 13.8% in assay [5]; 17.1% in assay [6].

`CCCCP(=O)(CCCC)CCCC.CCCCP(=O)(CCCC)CCCC.CCCCP(=O)(CCCC)CCCC.CCCCP(=O)(CCCC)CCCC.[Mn+2].[O-][Cl+3]([O-])([O-])O`: the growth inhibition in assay [1] is 13.3%; in assay [2], -57.7%; in assay [3], -24.6%; in assay [4], -17.5%; in assay [5], -21.9%; in assay [6], -17.9%.

With `NCC(=O)c1ccc(O)c(O)c1`, the growth inhibition in assay [1] is -8.85%; in assay [2], -7.05%; in assay [3] it was -4.35%; in assay [4] it was 2.8%; in assay [5], 16.4%; in assay [6] it was -8.55%.

Take `Cc1cccc2c1[se]c1ccccc12`: the growth inhibition in assay [1] was -11.5%; in assay [2], -3.85%; in assay [3], -12%; in assay [4], 4.45%; in assay [5] it was 2.7%; in assay [6], -17.1%.

`CC(CCC#N)([N+](=O)[O-])[N+](=O)[O-]`: the growth inhibition was 17.1% in assay [1]; 12.8% in assay [2]; 4.35% in assay [3]; 0.5% in assay [4]; 10.3% in assay [5]; 12.9% in assay [6].

On to `C1C[N-]CC[N-]1.C1C[N-]CC[N-]1.N#CS.[Ni+2]`, for which the growth inhibition was 5.1% in assay [1]; 5.65% in assay [2]; 1.4% in assay [3]; -11.9% in assay [4]; 7.6% in assay [5]; -5.4% in assay [6].

`CC1(C)N=C(N)N=C(N)N1c1ccc(CCc2ccc(S(=O)(=O)F)cc2Cl)c(Cl)c1`: the growth inhibition in assay [1] was 99.4% (active); in assay [2], 99.7% (active); in assay [3], 99.7% (active); in assay [4] it was 81.5% (active); in assay [5], 99.2% (active); in assay [6], 99.5% (active).

In the case of `O=P(CCP(=O)(c1ccccc1)c1ccccc1)(c1ccccc1)c1ccccc1`, the growth inhibition was -17.6% in assay [1]; -23.1% in assay [2]; -0.5% in assay [3]; 26.2% in assay [4]; 3.2% in assay [5]; 3.75% in assay [6].

For the compound `CC1CC[Si](C)(C)CC12C(=O)NC(=O)NC2=O` (stereo not given), the growth inhibition in assay [1] was 6.65%; in assay [2], 1.95%; in assay [3], 19.6%; in assay [4], -0.05%; in assay [5] it was 10.1%; in assay [6] it was -7.05%.

Consider `CCOC(=O)C1C2(C)NC(=O)C1(Cc1ccccc1)c1cc(C)c(C)cc1O2` (stereo not given), for which the growth inhibition in assay [1] was -0.75%; in assay [2], 16.5%; in assay [3], -11.8%; in assay [4], -6.15%; in assay [5], -3.3%; in assay [6], 3.45%.
